“And” between values parts separate entries of the source, which are not always exact repeats. Identical values can stand only once. Records with an inconclusive call do not appear. Where a call stands in place of a potency, no number is given. More than one record can exist for a structure, and the calls need not agree. The source made the active and inactive calls. The call rests on the fitted dose curve.
Experiment: p53 small molecule agonists, cell-based qHTS assay with rat liver microsomes: qHTS cell viability counter screen (AID 1963580)
Settings: p53RE-bla HCT-116 + rat microsomes, ATP viability, 16 h; series mostly up to 66 µM
Procedure, shortened: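 Cytotoxicity counter screen: intracellular ATP measured by CellTiter-Glo luminescence in the same wells as the beta-lactamase reporter read, on HCT-116 p53RE-bla cells exposed 16 h at 37 C to compounds with rat liver microsomes and NADPH, each 0.5 mg/mL final.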
Further: nearly all actives have a fitted effect of over 45% in size.
Potency means the concentration at half of the fitted maximal effect.

Compound | Potency
C=CC=O | inactive
c1nc[nH]n1 | inactive
c1ccc(Nc2ccc3ccccc3c2)cc1 | inactive
CCOP(=O)(OCC)OP(=O)(OCC)OCC | inactive
Nc1cccnc1 | inactive
Clc1ccccc1Cl | inactive
CCN(CC)C(=S)S | inactive
CC(C)Nc1nc(Cl)nc(NC(C)C)n1 | inactive
Nc1ccc(-c2ccc(N)c(N)c2)cc1N | inactive
CC(=O)[O][Hg][c]1ccccc1 | 3.6 µM (active) and 5.76 µM (active) and 11.2 µM (active)
CCCCCCCCCl | inactive
C#CCOS(=O)OC1CCCCC1Oc1ccc(C(C)(C)C)cc1 (configuration not stated) | inactive
O=S(=O)(O)OOS(=O)(=O)O | inactive
ClCC(Br)CBr (configuration not stated) | inactive
CCOC(=O)CC(SP(=O)(OC)OC)C(=O)OCC (configuration not stated) | inactive
CCCCCON=O | inactive
FC(F)(F)c1ccc(Cl)cc1 | inactive

Compound | Potency
CON(C)C(=O)Nc1ccc(Cl)cc1 | inactive
COP(=S)(OC)Oc1ccc([N+](=O)[O-])cc1 | inactive
CCCCCCCCC(=O)NCc1ccc(O)c(OC)c1 | inactive
COc1c(C(C)(C)C)cc([N+](=O)[O-])c(C)c1[N+](=O)[O-] | inactive
Cc1ccc(N)cc1 | inactive
CCCCCCCCCCCCCCCC[N+](C)(C)C | inactive
CCc1cnc(C2=NC(C)(C(C)C)C(=O)N2)c(C(=O)O)c1 (configuration not stated) | inactive
CCCCCBr | inactive
COP(=S)(OC)Oc1ccc(Sc2ccc(OP(=S)(OC)OC)cc2)cc1 | inactive
CC(=O)CCC(C)=O | inactive
CCOP(=O)(O)OCC (tested in a mixture with another compound) | inactive and 36.1 µM (active)
O=[N+]([O-])c1ccc(Cl)c(Cl)c1 | inactive
CC(C)(O)C(=O)Nc1ccc([N+](=O)[O-])c(C(F)(F)F)c1 | inactive
CCC(Cl)[N+](=O)[O-] (configuration not stated) | inactive
CCCCCCCCCCCC(=O)O | inactive
OC(Cc1ccccc1Cl)(Cn1cncn1)C1(Cl)CC1 (configuration not stated) | inactive

Experiment: p53 small molecule agonists, cell-based qHTS assay: qHTS cell viability counter screen (AID 1963581)
Settings: p53RE-bla HCT-116 viability, ATP luminescence, 16 h; series mostly up to 66 µM
Procedure, shortened: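 Viability was counter-screened in parallel with the p53 agonist reporter by measuring intracellular ATP luminescence in the same HCT-116 p53RE-bla wells after 16 h compound treatment at 37 C.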

Compound | Potency
C=CC=O | inactive
CCC(C)(C#N)N=NC(C)(C#N)CC (configuration not stated) | inactive
c1nc[nH]n1 | inactive
c1ccc(Nc2ccc3ccccc3c2)cc1 | inactive
CCOP(=O)(OCC)OP(=O)(OCC)OCC | inactive
Nc1cccnc1 | inactive
Clc1ccccc1Cl | inactive
CCN(CC)C(=S)S | inactive
Nc1ccc(-c2ccc(N)c(N)c2)cc1N | inactive
CC(C)OS(C)(=O)=O | inactive
CCCCOC(=O)c1ccccc1C(=O)O | inactive
CC(=O)[O][Hg][c]1ccccc1 | 1.61 µM (active) and 4.08 µM (active) and 5 µM (active)
C#CCOS(=O)OC1CCCCC1Oc1ccc(C(C)(C)C)cc1 (configuration not stated) | inactive
O=S(=O)(O)OOS(=O)(=O)O | inactive
ClCC(Br)CBr (configuration not stated) | inactive
CC(C)C#N | inactive
CCOC(=O)CC(SP(=O)(OC)OC)C(=O)OCC (configuration not stated) | inactive

Compound | Potency
FC(F)(F)c1ccc(Cl)cc1 | inactive
CON(C)C(=O)Nc1ccc(Cl)cc1 | inactive
COP(=S)(OC)Oc1ccc([N+](=O)[O-])cc1 | inactive
CCCCCCCCC(=O)NCc1ccc(O)c(OC)c1 | inactive
COc1c(C(C)(C)C)cc([N+](=O)[O-])c(C)c1[N+](=O)[O-] | inactive
Cc1ccc(N)cc1 | inactive
CCCCCCCCCCCCCCCC[N+](C)(C)C | inactive
CCc1cnc(C2=NC(C)(C(C)C)C(=O)N2)c(C(=O)O)c1 (configuration not stated) | inactive
CCCCCBr | inactive
COP(=S)(OC)Oc1ccc(Sc2ccc(OP(=S)(OC)OC)cc2)cc1 | inactive
CC(=O)CCC(C)=O | inactive
CCOP(=O)(O)OCC (tested in a mixture with another compound) | inactive and 28.6 µM (active)
O=[N+]([O-])c1ccc(Cl)c(Cl)c1 | inactive
CC(C)(O)C(=O)Nc1ccc([N+](=O)[O-])c(C(F)(F)F)c1 | inactive
CCC(Cl)[N+](=O)[O-] (configuration not stated) | inactive
CCCCCCCCCCCC(=O)O | inactive
OC(Cc1ccccc1Cl)(Cn1cncn1)C1(Cl)CC1 (configuration not stated) | inactive
